In assay [1] the target is Voltage-gated inwardly rectifying potassium channel KCNH2 (Homo sapiens) (UniProt Q12809). Kind of assay: qHTS Assay for Small Molecule Inhibitors of the Human hERG Channel Activity (AID 588834).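 Note: lower thallium flux fluorescence means stronger hERG block; nearly all actives have a fitted effect of over 50% in size.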 Note: potency is the fitted concentration of half-maximal effect. Put shortly: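 Step 1: BacMam hERG transduction of U2OS, 4 hrs RT. Step 2: overnight 37 °C, plate 2000 cells/well, 4 hr. Step 3: FluxOR load, compound 10 min, stimulate, read fluorescence.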
Chain of Voltage-gated inwardly rectifying potassium channel KCNH2 (Homo sapiens) (Q12809 whole entry, looked up): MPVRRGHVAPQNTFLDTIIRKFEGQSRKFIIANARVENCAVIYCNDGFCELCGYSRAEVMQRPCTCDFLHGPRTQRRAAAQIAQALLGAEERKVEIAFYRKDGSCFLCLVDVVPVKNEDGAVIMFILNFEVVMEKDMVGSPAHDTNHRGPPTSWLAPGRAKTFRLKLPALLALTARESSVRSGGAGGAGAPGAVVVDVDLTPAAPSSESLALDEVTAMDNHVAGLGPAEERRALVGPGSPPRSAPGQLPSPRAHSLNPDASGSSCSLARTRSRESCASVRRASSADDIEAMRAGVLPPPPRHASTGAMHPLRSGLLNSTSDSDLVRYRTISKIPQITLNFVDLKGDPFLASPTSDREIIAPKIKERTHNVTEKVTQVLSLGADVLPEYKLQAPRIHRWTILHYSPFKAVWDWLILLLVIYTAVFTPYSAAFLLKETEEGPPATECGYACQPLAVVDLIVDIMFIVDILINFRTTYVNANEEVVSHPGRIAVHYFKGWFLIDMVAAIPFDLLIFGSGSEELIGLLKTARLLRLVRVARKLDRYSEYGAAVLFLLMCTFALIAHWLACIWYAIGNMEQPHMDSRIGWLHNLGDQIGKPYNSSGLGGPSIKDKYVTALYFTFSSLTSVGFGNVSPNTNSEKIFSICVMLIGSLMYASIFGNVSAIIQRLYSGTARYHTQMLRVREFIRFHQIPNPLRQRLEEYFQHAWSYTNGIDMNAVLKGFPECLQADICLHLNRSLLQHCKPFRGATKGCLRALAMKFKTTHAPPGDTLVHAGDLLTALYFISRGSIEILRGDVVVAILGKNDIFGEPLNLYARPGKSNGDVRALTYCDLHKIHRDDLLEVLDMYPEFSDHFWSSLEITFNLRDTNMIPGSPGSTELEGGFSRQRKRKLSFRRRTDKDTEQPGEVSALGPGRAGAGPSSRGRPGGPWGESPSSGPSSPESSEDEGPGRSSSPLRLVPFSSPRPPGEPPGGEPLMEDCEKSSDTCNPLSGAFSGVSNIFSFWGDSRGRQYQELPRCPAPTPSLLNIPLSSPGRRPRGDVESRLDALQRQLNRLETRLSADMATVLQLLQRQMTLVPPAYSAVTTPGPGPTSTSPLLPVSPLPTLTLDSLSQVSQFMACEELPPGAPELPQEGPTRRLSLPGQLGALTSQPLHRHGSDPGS

The target in assay [2] is Luciferin 4-monooxygenase (Photinus pyralis) (UniProt P08659). Kind of assay: Biochemical firefly luciferase enzyme assay for NPC (AID 624030). Note: nearly all actives have a fitted effect of over 70% in size. Note: potency is the fitted concentration of half-maximal effect. Put shortly: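 Counter-screen for direct inhibition of the luciferase enzyme by approved-drug library compounds, run at 10 nM enzyme in 50 mM Tris acetate (final). Luminescence was read within 5 min of enzyme-buffer addition and normalized to PTC124 versus DMSO (0%).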
Chain of Luciferin 4-monooxygenase (Photinus pyralis) (P08659 whole entry, looked up): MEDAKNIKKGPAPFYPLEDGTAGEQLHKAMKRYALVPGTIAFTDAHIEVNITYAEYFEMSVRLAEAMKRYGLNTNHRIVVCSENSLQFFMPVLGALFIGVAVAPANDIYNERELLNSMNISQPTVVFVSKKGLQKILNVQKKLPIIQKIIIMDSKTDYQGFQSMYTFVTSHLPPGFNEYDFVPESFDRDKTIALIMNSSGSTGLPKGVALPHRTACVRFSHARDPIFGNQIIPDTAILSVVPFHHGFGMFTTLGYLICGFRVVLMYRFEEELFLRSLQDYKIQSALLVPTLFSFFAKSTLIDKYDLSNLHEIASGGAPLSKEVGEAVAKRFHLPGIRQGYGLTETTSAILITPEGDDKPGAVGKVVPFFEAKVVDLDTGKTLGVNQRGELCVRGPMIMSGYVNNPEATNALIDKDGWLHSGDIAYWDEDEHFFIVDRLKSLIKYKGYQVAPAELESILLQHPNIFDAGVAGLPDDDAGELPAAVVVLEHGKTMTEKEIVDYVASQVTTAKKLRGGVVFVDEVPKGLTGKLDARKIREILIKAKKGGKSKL

For assay [3], the target named is Vitamin D3 receptor (Homo sapiens) (UniProt P11473). Briefly: qHTS assay for small molecule antagonists of vitamin D receptor signaling (AID 588541; calls by dose curve;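 note: receptor activated by calcitriol during compound treatment; series mostly up to about 77 µM; % is set by controls: 0 for no effect and ±100 for the full control effect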). The method, boiled down:
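VDR-UAS-bla HEK293T cells (2000/well, 2% charcoal-stripped FBS) were treated with titrated compounds plus 1-alpha,25-dihydroxyvitamin D3 (50 nM or 3 nM final) for 16 h at 37 C. CCF4 beta-lactamase fluorescence was read; Hill fits gave IC50.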

The target in assay [4] is Thyroid hormone receptor beta (Homo sapiens) (UniProt P10828). Kind of assay: qHTS assay for small molecule agonists of thyroid hormone receptor beta signaling (AID 588545; calls by dose curve;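 note: 0% = DMSO only and 100% = 10 nM T3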). The method, boiled down: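 Stimulation of a TR-driven beta-lactamase reporter was quantified in GripTite HEK 293 cells. Compound series ran for 18 hrs; curves were normalized to T3 and DMSO controls and fitted to yield EC50.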
Chain of Thyroid hormone receptor beta (Homo sapiens) (P10828 whole entry, looked up): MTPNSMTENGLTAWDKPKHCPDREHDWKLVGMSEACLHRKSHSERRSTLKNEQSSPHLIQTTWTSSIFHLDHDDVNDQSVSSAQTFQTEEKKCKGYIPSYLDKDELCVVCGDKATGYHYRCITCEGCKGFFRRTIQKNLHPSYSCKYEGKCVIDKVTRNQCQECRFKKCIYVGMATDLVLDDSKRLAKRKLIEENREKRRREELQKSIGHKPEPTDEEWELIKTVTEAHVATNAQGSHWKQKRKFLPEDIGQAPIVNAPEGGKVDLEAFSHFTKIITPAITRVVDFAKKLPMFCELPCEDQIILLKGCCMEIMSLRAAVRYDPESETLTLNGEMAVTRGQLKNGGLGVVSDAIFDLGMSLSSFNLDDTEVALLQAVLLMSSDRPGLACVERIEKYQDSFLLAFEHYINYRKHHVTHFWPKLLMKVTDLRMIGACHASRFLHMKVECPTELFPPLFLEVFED

For assay [5] the target is unchanged. Briefly: qHTS assay for small molecule antagonists of thyroid hormone receptor beta signaling (AID 588547; active = well fitted inhibition curve with a large enough effect in the signal ratio, with a control signal flat, not every such curve was filed as active; the % refers to the signal ratio;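 note: cells stimulated with 0.4 nM T3 agonist during compound exposure; series mostly up to about 77 µM; % is set by controls: 0 for no effect and ±100 for the full control effect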). The conditions noted are these: TR-UAS-bla HEK293, beta-lactamase ratio, antagonist mode, 18 h. Put shortly: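 TR-UAS-bla GripTite HEK293 cells in 2% charcoal/dextran FBS medium were preincubated 4 h at 37 C, given compound (0.59 nM to 92 uM) plus 0.4 nM T3 (final) for 18 h, then CCF4 for 2 h at RT; Hill fit gave IC50.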

In assay [6] the target is Androgen receptor (Homo sapiens) (UniProt P10275). Briefly: qHTS assay for small molecule antagonists of androgen receptor signaling (AID 588516; active = well fitted curve in the direction sought with a large enough effect in the signal ratio, with a control signal flat, not every such curve was filed as active; the % refers to the signal ratio; note: % is set by controls: 0 for no effect and ±100 for the full control effect). Put shortly:
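Cells were plated and incubated 5 h, compounds added in titration, then R1881 (10 nM final) as agonist. After 16 h at 37 C, CCF4 substrate was loaded for 2 h at room temperature and fluorescence measured.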

For assay [7], the target named is Bile acid receptor (Homo sapiens) (UniProt Q96RI1). Kind of assay: qHTS assay for small molecule antagonists of farnesoid X receptor signaling (AID 588526; calls by dose curve; note: % is set by controls: 0 for no effect and ±100 for the full control effect). Put shortly:
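Concentration-response titrations were fitted to the Hill equation for half-maximal inhibition and maximal response, with data normalised to 50 uM chenodeoxycholic acid and DMSO control wells. Cells: FXR-UAS-bla HEK293T, dialyzed FBS.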

Assay [8] deals with Glucocorticoid receptor (Homo sapiens) (UniProt P04150). Kind of assay: qHTS assay for small molecule agonists of glucocorticoid receptor signaling (AID 588532; active = well fitted curve in the direction sought with a large enough effect in the signal ratio, with a control signal flat; the % refers to the signal ratio;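 note: 100% = dexamethasone at 0.1 µM and 0% = DMSO only wells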). The conditions noted are these: HeLa MMTV-bla, beta-lactamase ratio, agonist, 18 h; stronger effect = higher value; percent of dexamethasone control, DMSO zero. The method, boiled down:
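Titration series, up to 92 uM, applied to GRE-bla HeLa cells for 18 h at 37 C. Detection by CCF4 FRET substrate after 2 h at RT.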

Assay [9] has the same target. Briefly: qHTS assay for small molecule antagonists of glucocorticoid receptor signaling (AID 588533; active = well fitted inhibition curve with a large enough effect in the signal ratio, with a control signal flat, not every such curve was filed as active; the % refers to the signal ratio;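 note: cells stimulated with 2 nM dexamethasone as agonist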; note: potency is the fitted concentration of half-maximal effect). The method, boiled down: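 Antagonist-mode qHTS: compound titrations added to GRE-bla HeLa cells, then dexamethasone 2 nM final; 18 h, 37 C. CCF4 FRET fluorescence normalized to dexamethasone and DMSO; IC50 from Hill fit.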
The nature of assay [10]: qHTS assay for small molecule antagonists of peroxisome proliferator-activated receptor delta signaling (AID 588535).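 Note: cells co-treated with a PPAR-delta agonist as stimulator during compound exposure.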 The conditions noted are these: HEK293T PPARd-UAS-bla, beta-lactamase FRET ratio, 18 h; 460 nm channel. Put shortly: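 Inhibition of PPAR-delta response element-driven beta-lactamase expression is measured in HEK293T cells exposed to a compound titration series for 18 hrs at 37 C. Half-maximal inhibition comes from Hill equation fitting.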

In assay [11] the target is Peroxisome proliferator-activated receptor gamma (Homo sapiens) (UniProt P37231). Kind of assay: qHTS assay for small molecule agonists of peroxisome proliferator-activated receptor gamma signaling (AID 588536; active = well fitted curve in the direction sought with a large enough effect in the signal ratio, with a control signal flat, not every such curve was filed as active; the % refers to the signal ratio;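 note: 0% = DMSO basal wells and 100% = rosiglitazone at 2 µM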). The method, boiled down: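 Compound treatment: 16 h, 37 C, HEK293 GeneBLAzer cells. Detection: CCF4, 2 h RT. Values: Hill-fit EC50, efficacy as % of 2 uM rosiglitazone.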
Chain of Peroxisome proliferator-activated receptor gamma (Homo sapiens) (P37231 whole entry, looked up): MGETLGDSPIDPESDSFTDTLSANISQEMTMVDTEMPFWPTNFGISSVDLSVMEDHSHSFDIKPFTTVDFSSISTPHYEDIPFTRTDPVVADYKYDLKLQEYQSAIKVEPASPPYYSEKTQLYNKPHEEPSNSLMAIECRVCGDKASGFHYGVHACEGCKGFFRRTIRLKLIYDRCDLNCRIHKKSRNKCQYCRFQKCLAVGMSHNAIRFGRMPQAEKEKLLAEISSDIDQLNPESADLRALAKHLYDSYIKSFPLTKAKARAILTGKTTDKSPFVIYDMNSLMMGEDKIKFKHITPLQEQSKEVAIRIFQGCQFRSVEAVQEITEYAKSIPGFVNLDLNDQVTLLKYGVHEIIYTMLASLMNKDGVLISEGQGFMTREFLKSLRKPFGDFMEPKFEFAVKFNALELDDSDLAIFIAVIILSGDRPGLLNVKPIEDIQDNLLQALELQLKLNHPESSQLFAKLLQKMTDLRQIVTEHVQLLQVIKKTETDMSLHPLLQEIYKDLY

Assay [12] shares this target. Briefly: qHTS assay for small molecule antagonists of peroxisome proliferator-activated receptor gamma signaling (AID 588537; active = well fitted inhibition curve with a large enough effect in the signal ratio, with a control signal flat, not every such curve was filed as active; the % refers to the signal ratio; note: potency is the fitted concentration of half-maximal effect). The method, boiled down:
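Compounds are tested as concentration series for inhibition of rosiglitazone-driven (50 nM) reporter expression in GeneBLAzer PPAR-gamma-UAS-bla HEK293 cells. After 16 h at 37 C, CCF4 substrate is added for 2 h at room temperature and blue/green fluorescence is measured.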

A short description of assay [13]: qHTS assay for small molecule antagonists of retinoid X receptor alpha signaling (AID 588546; active = well fitted inhibition curve with a large enough effect in the signal ratio, with a control signal flat, not every such curve was filed as active; the % refers to the signal ratio). The conditions noted are these: HEK293T RXRa-UAS-bla, beta-lactamase ratio, antagonist mode; measured here: W530 green channel, cytotoxicity proxy. The method, boiled down:
(§1)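 Beta-lactamase reporter inhibition, read as CCF4 fluorescence ratio (ex 405, em 460/530 nm) after 2 h at RT. HEK293T UAS-bla cells, 2500/well, were stimulated with 9-cis-RA at 500 or 100 nM final alongside test compound for 18 h at 37 C.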

Assay [14] addresses Retinoic acid receptor RXR-alpha (Homo sapiens) (UniProt P19793). The description is as above. The conditions noted are these: HEK293T RXRa-UAS-bla, beta-lactamase ratio, antagonist mode. Put shortly:
as §1

The target in assay [15] is Estrogen receptor (Homo sapiens) (UniProt P03372). Briefly: qHTS assay for small molecule antagonists of estrogen receptor alpha signaling (AID 588513; active = well fitted curve in the direction sought with a large enough effect in the signal ratio, with a control signal flat, not every such curve was filed as active; the % refers to the signal ratio; note: % is set by controls: 0 for no effect and ±100 for the full control effect). The method, boiled down: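 Fluorescence from CCF4 substrate after 2 h at room temperature gave reporter activity; cells had been exposed to compound and 0.5nM 17-beta-estradiol for 18 h at 37 C. Hill-equation fitting yielded IC50 and maximal response.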

Assay [16] is described as follows: qHTS assay for small molecule agonists of retinoid X receptor alpha signaling (AID 588544). To be noted: HEK293T RXRa-UAS-bla, beta-lactamase reporter, 18 h; 530 nm emission.

SMILES strings stand for the structures. Where “and” joins values, the source holds several entries; their conditions need not be identical. Identical values can stand only once. Records with an inconclusive call do not appear. Calls of active or inactive are those of the source. Unless noted, calls come from the whole dose curve; as a rule, active = well fitted inhibition curve with a large enough effect; inconclusive = small, poorly fitted or top-dose-only effect; inactive = flat fitted curve, though single readings scatter.

Chain of Vitamin D3 receptor (Homo sapiens) (P11473 whole entry, looked up): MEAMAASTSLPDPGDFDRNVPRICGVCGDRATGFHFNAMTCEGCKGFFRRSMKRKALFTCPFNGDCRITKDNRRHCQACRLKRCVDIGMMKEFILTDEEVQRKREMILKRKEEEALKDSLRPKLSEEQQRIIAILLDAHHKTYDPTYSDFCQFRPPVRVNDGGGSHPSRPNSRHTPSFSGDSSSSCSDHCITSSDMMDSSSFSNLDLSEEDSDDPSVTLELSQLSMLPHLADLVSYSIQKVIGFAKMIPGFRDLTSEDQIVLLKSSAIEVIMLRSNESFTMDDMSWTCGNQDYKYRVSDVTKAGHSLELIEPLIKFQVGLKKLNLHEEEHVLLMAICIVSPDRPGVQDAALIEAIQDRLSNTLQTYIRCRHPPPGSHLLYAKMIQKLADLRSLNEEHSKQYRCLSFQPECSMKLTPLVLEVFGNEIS
Chain of Retinoic acid receptor RXR-alpha (Homo sapiens) (P19793 whole entry, looked up): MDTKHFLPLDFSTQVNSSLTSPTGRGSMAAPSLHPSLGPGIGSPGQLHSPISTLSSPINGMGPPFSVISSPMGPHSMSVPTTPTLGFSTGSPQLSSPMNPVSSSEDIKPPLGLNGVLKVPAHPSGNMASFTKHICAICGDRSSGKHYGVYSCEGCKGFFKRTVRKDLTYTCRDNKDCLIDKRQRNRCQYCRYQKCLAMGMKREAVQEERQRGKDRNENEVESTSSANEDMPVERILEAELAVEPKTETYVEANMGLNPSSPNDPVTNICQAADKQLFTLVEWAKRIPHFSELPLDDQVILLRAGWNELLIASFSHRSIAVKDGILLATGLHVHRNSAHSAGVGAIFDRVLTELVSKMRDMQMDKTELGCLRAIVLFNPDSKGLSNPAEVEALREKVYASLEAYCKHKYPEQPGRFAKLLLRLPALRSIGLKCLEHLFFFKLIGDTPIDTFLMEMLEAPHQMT
Chain of Glucocorticoid receptor (Homo sapiens) (P04150 whole entry, looked up): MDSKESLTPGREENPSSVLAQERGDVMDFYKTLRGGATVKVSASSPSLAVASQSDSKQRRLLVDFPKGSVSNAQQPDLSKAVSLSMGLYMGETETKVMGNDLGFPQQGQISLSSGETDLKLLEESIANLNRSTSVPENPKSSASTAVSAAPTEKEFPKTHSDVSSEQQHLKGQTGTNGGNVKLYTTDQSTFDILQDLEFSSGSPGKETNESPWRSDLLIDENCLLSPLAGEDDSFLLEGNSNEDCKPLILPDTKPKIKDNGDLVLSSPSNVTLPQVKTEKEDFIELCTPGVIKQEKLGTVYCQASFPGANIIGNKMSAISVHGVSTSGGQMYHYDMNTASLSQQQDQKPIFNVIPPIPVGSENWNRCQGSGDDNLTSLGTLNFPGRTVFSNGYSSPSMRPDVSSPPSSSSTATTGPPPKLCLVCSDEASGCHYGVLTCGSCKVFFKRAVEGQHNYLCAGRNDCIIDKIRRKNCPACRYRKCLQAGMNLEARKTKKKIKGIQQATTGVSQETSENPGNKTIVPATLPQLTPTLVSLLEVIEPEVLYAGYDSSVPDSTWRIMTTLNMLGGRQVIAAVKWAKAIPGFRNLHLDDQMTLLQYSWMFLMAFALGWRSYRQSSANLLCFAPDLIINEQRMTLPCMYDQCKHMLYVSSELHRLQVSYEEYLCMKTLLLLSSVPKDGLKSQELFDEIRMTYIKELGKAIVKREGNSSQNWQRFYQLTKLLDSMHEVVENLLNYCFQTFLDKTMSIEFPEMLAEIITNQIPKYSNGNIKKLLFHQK
Chain of Bile acid receptor (Homo sapiens) (Q96RI1 whole entry, looked up): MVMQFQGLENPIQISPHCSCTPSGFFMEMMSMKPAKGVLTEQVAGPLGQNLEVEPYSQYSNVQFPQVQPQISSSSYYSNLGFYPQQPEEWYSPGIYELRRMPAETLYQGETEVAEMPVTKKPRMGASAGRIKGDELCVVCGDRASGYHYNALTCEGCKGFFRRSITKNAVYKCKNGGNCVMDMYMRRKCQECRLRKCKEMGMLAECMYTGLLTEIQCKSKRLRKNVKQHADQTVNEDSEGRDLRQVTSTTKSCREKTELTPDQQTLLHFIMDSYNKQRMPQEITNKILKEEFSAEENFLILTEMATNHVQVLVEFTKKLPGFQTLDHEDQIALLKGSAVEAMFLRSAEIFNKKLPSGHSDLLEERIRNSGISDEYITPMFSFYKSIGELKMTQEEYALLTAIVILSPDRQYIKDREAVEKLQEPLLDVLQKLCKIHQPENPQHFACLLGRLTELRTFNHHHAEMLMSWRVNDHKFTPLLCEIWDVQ

As for `OC[C@@H](O)[C@H](O)[C@H](O)[C@@H](O)CO`, the Potency entry in assay [1] was “inactive”.
On to `O=C1NCC2(CCN(CCc3ccccc3)CC2)O1`, for which the Potency entry in assay [1] and in assay [2] was “inactive” in each case.
On to `COC(=O)[C@@H]1[C@H]2C[C@H]3c4[nH]c5ccccc5c4CCN3C[C@@H]2CC[C@@H]1O`, for which the Potency in assay [1] was 11.2 µM (active).
For the molecule `CC(=O)O[C@]1(C(C)=O)CC[C@H]2[C@@H]3C=C(Cl)C4=CC(=O)[C@@H]5C[C@@H]5[C@]4(C)[C@H]3CC[C@@]21C`, the result in assay [3] and in assay [4] was inactive. Moreover, the activity change % (negative = inhibition) in assay [5] is 13.7% (inactive) and 12.8% (inactive). Moreover, the Potency result in assay [1] and in [2] was “inactive” each time.
As for `O=c1c(-c2ccc(O)cc2)coc2cc(O)ccc12`, the result in assay [6], in assay [7], in assay [11] and in assay [4] was inactive. The activation in assay [8] was -8.98% (inactive) and -6.42% (inactive). For the same molecule, the Potency result in [9], in assay [12] and in assay [1] was “inactive” in each case. Besides, the max response was 40.9% and 70.8% in assay [10]; 2.28% and 13.9% in assay [13]; 8.82% (inactive) and -46% (inactive) in [14]. The activity change % (negative = inhibition) in assay [5] was 20.4% (inactive).
Consider `COc1cccc(-c2cc(=O)c3ccccc3o2)c1N`, for which the Potency result in [1] is “inactive”.
Turning to `O=C(O)c1cc(O)c2c(c1)C(=O)c1cccc(O)c1C2=O`, the Potency result in assay [15] and in assay [1] was “inactive” throughout. Further, the activation in assay [8] is 1.5% (inactive). Besides, the result in assay [4] was inactive.
As to `CC(C(=O)O)c1ccc(-c2ccccc2)c(F)c1` (stereo not given), the Potency result in [1] was “inactive”.
On to `O=C(O)CCc1nc(-c2ccccc2)c(-c2ccccc2)o1`, for which the Potency entry in assay [1] and in assay [2] was “inactive” each time.
On to `O=c1cc(-c2ccccc2)oc2cc(O)cc(O)c12`, for which the activation in assay [8] was -10.9% (inactive). Besides, the molecule was called inactive in assay [4].
For `CC(=O)N[C@@H](CS)C(=O)O`, the molecule was classed as inactive in [7], in [11], in assay [3] and in assay [4]. Further, the Potency entry in assay [9], in assay [1] and in [2] was “inactive” in each case. For the same molecule, the max response in assay [10] was -4.28%; in [16], -10.9%; in assay [13], -5.69%; in assay [14] it was 2.12% (inactive). Moreover, in [5], the activity change % (negative = inhibition) was -10.2% (inactive).
As for `O=C(O)c1c(Cl)c(Cl)c(Cl)c(Cl)c1-c1c2cc(I)c(=O)c(I)c-2oc2c(I)c(O)c(I)cc12`, the Potency in assay [1] is 12.6 µM (active); in assay [2], 25.6 µM (active).
As to `O=c1cc(-c2ccc(O)cc2)oc2cc(O)cc(O)c12`, the Potency in [9] was 31.6 µM (active); in [12], 44.7 µM (active). Moreover, the molecule was classed as inactive in [4]. The activity change % (negative = inhibition) in [5] is -28.1% (inactive). In addition, in [1], the Potency entry was “inactive”.

The values above are taken from PubChem BioAssay (NCATS).
